# Compound activity: PubChem, National Center for Advancing Translational Sciences (NCATS)
# KinaseGlo FLuc – blocks Kinase-Glo luciferase, a counter-screen artifact | Q27757 | Kinase-Glo luciferase, ATP luminescence, 8 min | Potency, µM (highest dose often 38.3 µM), without a hit: at the highest dose activity change, negative = inhibition, actives largely listed as inhibitors | actives 0.28% (n = 200,000) | AID 1379; active = well fitted inhibition curve with a large enough effect; inconclusive = small, poorly fitted or top-dose-only effect; note: potency is the fitted concentration of half-maximal effect; nearly all actives have a fitted effect of over 60% in size
#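 Compounds were added to a substrate mix at pH 7.2 (50 mM imidazole, 10 uM ATP, within the enzyme's linear range), followed by Kinase-Glo detection reagent; luminescence was measured after 8 minutes at ambient temperature.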
# LMNA splice mod – modulators of lamin A splicing | HeLa LMNA splicing GFP/RFP minigene ratio, 48 h | Potency, µM (top dose mostly 46.1 µM), for inactives: at the highest dose ratio change, negative = inhibition, hits mostly inhibitors | actives 0.01% (n = 200,000); active = well fitted inhibition curve with a large enough effect in the signal ratio, with a control signal flat, not every such curve was filed as active; inconclusive = small, poorly fitted or top-dose-only effect, or effect the other way, or a change in a side signal; the % refers to the signal ratio; note: potency is the fitted concentration of half-maximal effect
#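 S3 HeLa cells stably expressing lamin A-EGFP splicing minigene plus DsRed2, 600 cells/well, 48 h compound exposure at 37C. Laser-scanning cytometry; analysed as GFP (500-530 nm)/RFP (575-640 nm) total intensity ratio; 0.5% DMSO vehicle.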
# HPGD inh – blocks human HPGD enzyme activity; purified HPGD, NADH fluorescence kinetic, PGE2 substrate; AID 894; Potency, µM, without a hit: at the top dose activity change, negative = inhibition, hits mostly inhibitors; P15428; actives 4.3% (n = 150,000); note: potency is the fitted concentration of half-maximal effect
#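 20 nM HPGD preincubated 15 min at room temperature with compound in 50 mM Tris-HCl pH 8, 0.01% Tween 20. Started with 1 mM NAD+ and 30 uM prostaglandin E2; NADH fluorescence (360/450 nm) read 5 times over 30-s intervals, last minus first.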
# PNC assembly inh – perinucleolar compartment assembly inhibition; activity change (PNC), negative = inhibition, % at 10 µM; actives 3.1% (n = 140,000); AID 2417; PC3M PTB-GFP, PNC prevalence imaging, 16 h; active compounds read low;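 active = readout at or below -70, meaning at least 70% loss of cells showing the perinucleolar compartment, a nuclear body marking cancer cells; inconclusive = readout between -30 and a set limit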;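 note: plate controls were DMSO wells for no effect and camptothecin positive control wells for full effect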
#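 PC3M cells stably expressing PTB-GFP, 750–1000 cells/well, treated 16 h at 37 °C with compound (23 nl of library stock), in duplicate. After paraformaldehyde fixation and Hoechst stain, imaged at 20x; PNC prevalence scored by image analysis.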
# ALDH1A1 inh – blocks purified human ALDH1A1 activity; actives 7.3% (n = 220,000); Purified ALDH1A1, NADH fluorescence, propionaldehyde substrate; AID 1030; Potency, µM (titrated, usually from 75.3 µM), inactives show at the top dose activity, negative = inhibition, hits mostly inhibitors;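 note: potency is the fitted concentration of half-maximal effect; plate controls were no enzyme wells and a reference inhibitor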
# Target sequence (P00352 whole entry, looked up): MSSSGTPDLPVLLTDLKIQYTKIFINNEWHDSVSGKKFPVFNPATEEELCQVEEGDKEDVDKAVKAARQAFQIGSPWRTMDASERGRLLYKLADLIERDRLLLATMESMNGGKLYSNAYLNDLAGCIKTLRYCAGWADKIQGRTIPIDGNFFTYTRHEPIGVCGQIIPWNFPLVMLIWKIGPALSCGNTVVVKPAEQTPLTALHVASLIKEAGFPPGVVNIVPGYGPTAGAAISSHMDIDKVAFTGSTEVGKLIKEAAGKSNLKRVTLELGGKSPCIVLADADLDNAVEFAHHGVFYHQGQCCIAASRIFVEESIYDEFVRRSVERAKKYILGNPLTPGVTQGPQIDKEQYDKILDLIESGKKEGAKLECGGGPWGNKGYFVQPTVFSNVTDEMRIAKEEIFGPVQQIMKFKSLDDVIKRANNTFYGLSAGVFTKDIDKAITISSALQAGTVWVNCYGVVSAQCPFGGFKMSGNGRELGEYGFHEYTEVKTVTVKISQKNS
# An asterisk follows results filed as active; ? = inconclusive; . = no result given; ! = a repeat was not active; [ ] = another dose, or the depositor's remark. Only some compounds are listed: those with a hit (about 10% of all), similar ones and a draw of the others. Unless noted, calls come from the whole dose curve; as a rule, active = well fitted inhibition curve with a large enough effect (not every such curve was filed as active); inconclusive = small, poorly fitted or top-dose-only effect, or another doubt; inactive = no such curve, though single readings can be large or run the other way. Unless noted, % is set by controls: 0 for no effect and ±100 for the full control effect.
SMILES,KinaseGlo FLuc,LMNA splice mod,HPGD inh,PNC assembly inh,ALDH1A1 inh
CCOC(=O)Cn1c(-c2nonc2NC(=O)c2ccccc2F)nc2ccccc21,3%,?,?,-108*,?
CCOC(=O)C1CCC(CN(Cc2ccc(Cl)cc2)S(=O)(=O)c2cccc(Cl)c2C)CC1 (stereo not drawn),.,-26%[46 µM],.,.,.
COc1cccc2c1CCC1CC(=O)CC[C@@]21C (stereo partly drawn),0%,?,-13%,.,?
CCN(CC)c1ccc(NC(=O)c2ccc(=O)[nH]c2)cc1S(=O)(=O)Nc1ccccc1OC,-1%,-13%[46 µM],.,.,4µM*
NC(=O)CS(=O)C[C@H](N)C(=O)O (stereo partly drawn),-3%[7.66 µM],.,-4%,.,-3%[13.5 µM]
O=C(CCl)N(C/C=C/c1ccccc1)c1ccc2c(c1)OCCO2,-1%,?,.,.,0.79µM*
COc1cc(NS(=O)(=O)c2ccc(N/C=C\C(=O)c3ccc(F)cc3)cc2)nc(OC)n1,4%,0%,?,11,?
Cc1cccc(CNC(=O)CCn2c(=O)c3cccn3c3ccc(F)cc32)c1,.,2%[46 µM],.,.,.
COc1ccccc1C(=O)NC(=S)NNC(=O)c1sc2ccccc2c1Cl,2%,-6%,32µM*,?,-5%
Cc1c(NC(=S)NC(=O)C(C)(C)C)cccc1[N+](=O)[O-],-1%,-6%,-14%,?,?
COC(=O)C1=C(C(=O)OC)C(c2cc(Cl)ccc2O)c2sc(=O)[nH]c2S1 (stereo not drawn),2%,5%,20µM*,19,32µM*
CCN1CCN(c2nc3sc4c(c3c(=O)n2-c2ccc(OC)cc2)CCCCC4)CC1,0%,-14%,-14%,38,10µM*
O=C1NC(=S)N/C1=C/c1cc([N+](=O)[O-])ccc1N1CCOCC1,0%,-23%[46 µM],.,.,25µM*
COCCNC(=O)CN(c1ccc(OC)c(OC)c1)S(=O)(=O)c1ccc(C)cc1,1%,-7%,-10%,-106*,11%
CC(C)(C)c1ccc(C(=O)C=[N+]=[N-])cc1,-3%,0%,-22%,?,6.3µM*
CC(C)n1c(=S)[nH]c2scc(-c3cccs3)c2c1=O,.,.,.,.,13µM*
CC(C)=CC(=O)Nc1nnc(C)s1,-1%,0%,4%,-108*,-1%
COc1cccc2sc(N(Cc3cccnc3)C(=O)c3ccc(S(=O)(=O)N(C)C)cc3)nc12,.,3%[46 µM],.,.,.
CCOC(=O)CSc1nc2c(c(=O)[nH]c(=O)n2C)n1CCCc1ccccc1,10%,2%,-12%,-108*,-5%
CCC(=O)n1nc(-c2ccco2)nc1SCc1ccccc1,-1%,21%,13µM*,?,?
CCN(CC)S(=O)(=O)c1ccc(N2CCOCC2)c(NC(=O)C2CCCC2)c1,0%,-4%,-16%,-2,-7%
CS(=O)(=O)N1CCC2(CCCN(c3ccncc3)C2)CC1,1%,.,-3%,.,6%
Cc1ccc(/C=C/C(=O)Nc2nn[nH]n2)o1,0%,-1%,-27%,0,?
O=C(COC(=O)Cc1ccsc1)NCc1ccccc1,5%,-11%,-4%,31,5%
CCc1cc2cccc(C)c2nc1SCC(=O)c1ccc(NC(C)=O)cc1,2%,8%,-12%,?,?
SMILES,KinaseGlo FLuc,LMNA splice mod,HPGD inh,PNC assembly inh,ALDH1A1 inh
O=[N+]([O-])c1cccc(CNc2ccc3c(c2)CCC3)c1,-2%,5%,-14%,40,22µM*
NS(=O)(=O)c1ccc(O)c(N2C(=O)c3cccc4c(C(=O)c5ccccc5)ccc(c34)C2=O)c1,-4%,-12%[9.22 µM],.,.,-10%
Cc1nc(NC(=O)c2ccc([N+](=O)[O-])cc2Cl)sc1C(=O)N(C)C,-3%,15%,14µM*,36,13µM*
CCN1C(=O)[C@H]2[C@H]3[C@H](O)[C@H](O)C/C(=N/O[C@@H](C)c4cn([C@H](CO)Cc5ccccc5)nn4)[C@@H]3CC[C@@H]2C1=O,.,.,.,.,2%[13.5 µM]
CCC1=C2CC[C@H]3C(=O)N(CC)C(=O)[C@H]3[C@H]2[C@@]2(C)C(=O)N(CC(=O)OC)C(=O)N2C1=O,-17%,.,-12%,.,18µM*
Cc1c(C(c2ccc(N(C)C)cc2)c2c(C)n(C)n(-c3ccccc3)c2=O)c(=O)n(-c2ccccc2)n1C,-9%,.,.,.,18µM*
COc1ccc(N=C2S/C(=C\c3ccc(OCC(=O)O)cc3)C(=O)N2CCc2c[nH]c3ccccc23)cc1,5%,.,.,.,?
COc1cc(/C=C(\C#N)c2[nH]nc(N)c2C#N)cc(OC)c1O,6%,?,16µM*,6,-7%
CCNS(=O)(=O)c1ccc(C)cc1,.,.,-12%,.,26%
c1ccc(COn2c(-c3ccccc3)nc3c2CCc2nonc2-3)cc1,.,?,.,-21,8.9µM*
O=C(NCCSc1c[nH]c2ccccc12)c1c(F)cccc1F,.,.,.,.,-4%
COC(=O)c1ccc(N)c(N=CC2=C(O)CC(C)(C)CC2=O)c1,0%,1%,-22%,-109*,20µM*
CCOc1ccc(CCNC(=O)C2CCN(c3ncnc4c3nc3n4CCCCC3)CC2)cc1,.,-10%[46 µM],.,.,.
O=C(O)CCn1c(SCc2ccccc2)nc2ccccc21,-2%,16%,-12%,?,5%
CCOC(=O)c1[nH]nc2c1C(=O)N(Cc1ccccc1)C2=O,-3%,?,8.9µM*,-26,?
NCCCCCCNS(=O)(=O)c1cccc2ccccc12,2%,.,-26%,.,13µM*
CCOc1ccc(N(Cc2ccccc2F)C2=NC3CS(=O)(=O)CC3S2)cc1 (stereo not drawn),4%,10%[9.22 µM],.,.,4%
CC(/C=N/n1cnnc1)=C\c1ccco1,-1%,-8%,-14%,-100*,?
CC#CCN1c2ccccc2[C@]23C[C@@H](C(=O)OC)N(S(=O)(=O)CCCC)C2=NC(C(=O)OC)=C(C(=O)OC)[C@H]13,2%[7.66 µM],-1%[9.22 µM],-8%,.,3%[13.5 µM]
Cc1ccc(S(=O)(=O)Cn2nnnc2C(C(C)C)N2CCSCC2)cc1 (stereo not drawn),-1%,10%,-12%,11,-4%
COc1ccc(/C=C/C(=O)c2ccc(O)cc2O)cc1OC,-3%,.,14µM*,.,?
CCCc1ccc(Oc2c(-c3ccc(O)c(C)c3O)n[nH]c2C)cc1,3%,?,-9%,?,1%
CCCN1CCOC(CC(=O)Nc2ccc([N+](=O)[O-])cc2)C1=O (stereo not drawn),3%,.,.,.,8.9µM*
O=c1c(Cl)c(Cl)cnn1-c1ccccc1,0%,-27%,-12%,10,13µM*
